# Hits are enriched below; roughly 3.2% of the tested compounds scored in any of these assays.
# TMEM16A act: activates or potentiates the mouse TMEM16A chloride channel; Q8BHY3; HEK293 TMEM16A/YFP-H148Q/I152L, iodide quench fluorescence; active compounds read low; B-score at 10 µM; 340,000 tested, 0.3% active;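 active = fluorescence-ratio B-score plate-corrected deviation score at least 3 library SD below zero, with starting fluorescence score within 5 deviations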;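 also: channel opened by trigger with iodide after compound preincubation; score built on the fluorescence ratio of max minus min over baseline; more negative score means more quench and so TMEM16A activation or potentiation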
# CHT allo act: allosterically activates the human high affinity choline transporter | Q9GZV3 | CHT-expressing cells, membrane potential dye, choline EC20; active compounds read high; LV-AA mutant CHT in HEK293 cells | B-score at 10 µM | 310,000 tested, 0.49% active;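 active = initial fluorescence not abnormally high and integrated response B-score, plate-corrected, over 3 SD above library mean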
# ANO1 block: inhibitors of mouse TMEM16A calcium-activated chloride channel | Q8BHY3 | HEK293 TMEM16A/YFP iodide influx fluorescence, ionomycin | normalized B-score (activity score, 25-100; higher = stronger inhibition) at 10 µM | 310,000 tested, 1.2% active | AID 588511;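 active = ratio plate-corrected score three or more library SD toward inhibition, starting fluorescence score within five deviations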;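 also: score derived from kinetic fluorescence span divided by baseline fluorescence per well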
# CHT block: inhibitors of human choline transporter CHT. Q9GZV3. CHT-expressing cells, membrane potential dye, choline response; active compounds read low. B-score at 10 µM. 310,000 tested, 0.86% active. AID 488975;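 active = B-score over 3 SD under the library average, and starting fluorescence ratio not unusually high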;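 also: choline stimulus applied at its EC90 after an EC20 pre-addition; B-score computed on integrated fluorescence ratio after choline addition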
# HDAC3 inhib: inhibitors of human histone deacetylase 3; O15379; recombinant HDAC3, fluorogenic peptide/trypsin coupled, fluorescence; inhibition, % at 8.3 µM; 320,000 tested, 0.15% active; AID 2718; in the data active = inhibition above about 26%, passing the limit was not always enough
# PHOSPHO1 inh: inhibitors of human PHOSPHO1 phosphatase; recombinant PHOSPHO1, absorbance phosphatase assay; inhibition, % at 13.3 µM; 290,000 tested, 1.1% active; AID 1565; in the data active = inhibition above about 60%
# TMEM16A reconf: reconfirmed blocker of mouse TMEM16A calcium-activated chloride channel | AID 652189 | shares compounds with ANO1 block | inhibition, % at 10 µM | 2,300 tested, 39% active | HEK293 TMEM16A/YFP-H148Q, iodide quench fluorescence; ionomycin added to raise cell calcium;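 active = mean duplicate percent inhibition, scaled so buffer wells are 0 and the reference blocker 100, over three buffer SD above buffer mean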
# HEK293 Ca mobil: alters calcium mobilization in TMEM16A HEK293 cells, counter-screen; shares compounds with ANO1 block; TMEM16A/YFP HEK293, Fluo4 calcium mobilization; calcium response (% of ionomycin), % at 10 µM; 2,300 tested, 2% active; AID 652231;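 active = duplicate-averaged calcium signal over 20% of the ionomycin maximum, relative to buffer baseline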;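 also: each well's signal is peak minus trough fluorescence divided by its pre-addition baseline; 0% = buffer wells and 100% = ionomycin wells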
# YFP-HEK293 quench: acts in parental YFP-HEK293 cells lacking TMEM16A, counter-screen | shares compounds with ANO1 block | iodide YFP quench, ionomycin | YFP ratio F(max-min)/F0 at 10 µM | 2,300 tested, under 10 active | AID 652233;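 active = yellow fluorescent protein signal ratio exceeding the buffer control mean by over 5 SD of those controls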;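 also: ratio is mean of duplicate wells from kinetic YFP trace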
# ClC-1 inh: selectivity of TMEM16A inhibitors: inhibition of rat ClC-1 chloride channel | shares compounds with ANO1 block | CHO ClC-1-YFP, iodide influx fluorescence quench; iodide control reads 0, buffer control 100 | ratio percent, % at 10 µM | AID 652236 | 2,300 tested, under 10 active;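 active = duplicate-mean ratio percent above the mean of iodide-only control wells, which defines zero, plus 5 of their SD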;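 also: higher percent means stronger block of ClC-1 iodide influx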
# * marks the source's active call; other numbers are inactive results; i = inactive; x = no result given.
SMILES,TMEM16A act,CHT allo act,ANO1 block,CHT block,HDAC3 inhib,PHOSPHO1 inh,TMEM16A reconf,HEK293 Ca mobil,YFP-HEK293 quench,ClC-1 inh
Cc1c(N2C(=O)/C(=C/c3ccccc3)SC2=S)c(=O)n(-c2ccccc2)n1C,i,i,i,i,6,13,x,x,x,x
CCNC(=O)C1CC(=O)N(c2ccc(Br)cc2)C1 (centres undefined),i,i,i,i,-1,1,i,i,-0.97,-4
CCCCOc1ccc(C2(C)NC(=O)NC2=O)cc1 (centres undefined),i,i,i,i,-3,14,x,x,x,x
O=C(CCC1CCCCC1)Nc1ccccc1-c1ccccc1,i,i,100*,i,5,19,26%*,i,-0.79,-5
COc1cccc(NC(=O)c2nc(SC)ncc2Cl)c1,i,i,i,i,-1,22,x,x,x,x
CCCOC(=O)Oc1ccc2c(=O)c(Oc3cc(C)cc(C)c3)coc2c1,i,i,i,i,3,-14,x,x,x,x
CCN(CC)CCNC(=O)CS(=O)Cc1nc(-c2ccc(C)cc2)oc1C (centres undefined),i,i,i,i,3,18,i,i,-0.92,-8
Cc1cc(C(F)(F)F)cc(NNC(=O)NC(=O)c2ccc(Cl)cc2)n1,i,i,i,i,1,32,x,x,x,x
CN(C)Cc1cc(O)c(CN(C)C)cc1O,i,i,i,i,3,7,i,i,-0.86,-6
COc1ccc(N2CC(O)=C(c3n(C)c4ccccc4[n+]3C)C2=N)cc1,i,i,25*,i,x,-12,i,i,-1.1,-4
CCOC(=O)c1sc2nc(C)nc(NCc3ccc(F)cc3)c2c1C,i,i,100*,i,-2,40,i,i,-1.1,-13
CN(Cc1ccccc1)C(=O)COc1cc(=O)n(C)c2ccccc12,i,i,i,i,4,0,i,i,-0.85,-4
O=C(NCCC1=CCCCC1)c1ccc(Cl)c(S(=O)(=O)Nc2ccccc2)c1,i,i,100*,i,6,-4,i,i,-1,-13
COc1ccc(Cl)cc1C(=O)NNC(=O)c1ccncc1,i,i,i,i,6,19,x,x,x,x
Cc1ccc(N2CCN(CC(O)COC3CCCCC3)CC2)cc1 (centres undefined),i,i,25*,i,5,-11,i,i,-1.4,-5
CCn1c(=O)n(CC)c2cc(S(=O)(=O)N3CCC(c4ccccc4)CC3)ccc21,i,i,100*,i,1,-31,i,i,-1.2,-24
CCCCNC(=O)Nc1nnc(SCC(=O)OCC)s1,i,i,i,i,0,32,x,x,x,x
Cc1nc(C)n(CC(C)C(=O)N2CCN(S(=O)(=O)c3ccccc3)CC2)n1 (centres undefined),i,i,25*,i,-12,27,i,i,-0.96,-3
COC(=O)c1ccc(NC(=O)CS(=O)(=O)Cc2ccccc2)cc1,i,i,i,i,-1,-7,x,x,x,x
COc1ccc(CN(C)C(=O)c2ccc(COc3ccccc3)cc2)c(OC)c1,i,i,25*,i,-1,19,i,i,-1.1,-5
COCCn1c(-c2ccc(Br)cc2)csc1=Nc1cccnc1,i,i,25*,i,3,-9,34%*,i,-1,-20
Nc1nn(S(=O)(=O)c2cccc3nsnc23)cc1-c1ccc(Br)cc1,i,i,25*,i,6,37,i,i,-1,2
CC(=O)Oc1ccc(-c2cccc(C(=O)NCC(=O)O)c2)cc1,i,i,25*,i,0,37,i,i,-1.1,-6
O=C(OC1CCN(c2ncc(C(F)(F)F)cc2Cl)CC1)c1ccc(Cl)cc1,i,i,i,i,-1,-5,x,x,x,x
O=Cc1c(N2CCCCC2)nc2ccccn2c1=O,i,i,i,i,1,26,x,x,x,x
SMILES,TMEM16A act,CHT allo act,ANO1 block,CHT block,HDAC3 inhib,PHOSPHO1 inh,TMEM16A reconf,HEK293 Ca mobil,YFP-HEK293 quench,ClC-1 inh
CC(=O)c1ncnn1CC(=O)c1ccc(Cl)cc1Cl,i,i,i,i,-4,-8,x,x,x,x
COC(=O)CCCCC1SCC(NC(=O)OC)C1NC(=O)OC (centres undefined),i,i,i,i,-4,0,x,x,x,x
CCc1cc2cc3c(cc2nc1SCC(=O)OC(C)C)OCO3,i,i,100*,i,8,59,i,i,-1,-16
COCC1CCN(C(=O)c2cc(COc3ccc4ncccc4c3)on2)CC1,i,i,25*,i,0,31,32%*,i,-0.89,-13
Cc1cc(C(=O)OCn2nnc3ccccc3c2=O)c(C)o1,i,i,i,i,4,-6,x,x,x,x
O=C(c1cc(COc2ccc3ncccc3c2)on1)N1CCCC1,i,i,25*,i,14,3,26%*,i,-1.1,-26
O=C1N/C(=N\S(=O)(=O)c2ccccc2)S/C1=C\c1cc([N+](=O)[O-])ccc1O,i,i,i,i,8,28,x,x,x,x
CN1CCN(C(=O)c2cc3c(=O)n4ccccc4nc3s2)CC1,i,i,i,i,-98,26,x,x,x,x
Cc1cc(C)c(C(=O)CSc2n[nH]c(-c3ccncc3)n2)c(C)c1,i,i,i,i,3,18,x,x,x,x
O=C(O)c1cn(Cc2ccccn2)c(=O)c2ccccc12,i,i,i,i,3,3,x,x,x,x
CCn1cc(CNC(=O)/C=C/c2cnn(C)c2)c(C)n1,i,i,i,i,-1,4,x,x,x,x
CNC(=O)c1cc(NC(=O)CCn2nc(-c3ccccc3)c3ccccc3c2=O)ccc1OC,i,i,i,i,3,41,x,x,x,x

# Compound activity deposited in PubChem BioAssay by several laboratories.
